Only some compounds are listed: those with a hit (about 18% of all), similar ones and a draw of the others.
LDHA block = inhibitors of human lactate dehydrogenase A; P00338; purified LDHA, NADH/diaphorase-resazurin fluorescence; active compounds read low; activity change, % (values are at about 110 or 230 µM); 0.15% of 480,000 active; in the data active = activity change below about -30%; inconclusive = mostly about -25% to -30%;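 note: plate controls were DMSO wells for no effect and wells without enzyme for full effect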
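Human LDH5 (2 nM) was incubated with 0.06 mM NADH and 0.2 mM pyruvate for 5 min at room temperature in Tris pH 7.4. Remaining NADH was coupled through diaphorase/resazurin, and resorufin fluorescence was read at 0 and 20 min.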
TDP1 cell CPT = growth inhibition of DT40 Tdp1-/-;hTDP1 cells with camptothecin (screen for TDP1 inhibitors) | chicken DT40 Tdp1-/-;hTDP1 cells + 20 nM CPT, ATP luminescence, 48 h | Potency, µM (series often up to 46.2 µM), inactives show at the highest dose activity change, negative = growth inhibition, hits mostly inhibitors | 12% of 420,000 active | AID 686979; note: potency is the fitted concentration of half-maximal effect; nearly all actives have a fitted effect of over 55% in size
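Chicken DT40 Tdp1-/- cells stably complemented with human TDP1 were seeded at 400 cells/well in medium containing 20 nM camptothecin, exposed to pin-transferred compounds, and grown at 37 °C for at least 48 hr. Viability was read as ATP luminescence.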
RORg inh = ROR gamma (mouse) transcription inhibition. P51450. Drosophila S2 Gal4-RORgamma UAS-luciferase reporter, 20 h. Potency, µM (highest dose often 53.6 µM), without a hit: at the top dose activity change, negative = inhibition, usual class: inhibitors. 5.4% of 310,000 active. AID 2551; note: potency is the fitted concentration of half-maximal effect; nearly all actives have a fitted effect of over 60% in size
Target sequence (P51450 whole entry, looked up, the tested form may be a part): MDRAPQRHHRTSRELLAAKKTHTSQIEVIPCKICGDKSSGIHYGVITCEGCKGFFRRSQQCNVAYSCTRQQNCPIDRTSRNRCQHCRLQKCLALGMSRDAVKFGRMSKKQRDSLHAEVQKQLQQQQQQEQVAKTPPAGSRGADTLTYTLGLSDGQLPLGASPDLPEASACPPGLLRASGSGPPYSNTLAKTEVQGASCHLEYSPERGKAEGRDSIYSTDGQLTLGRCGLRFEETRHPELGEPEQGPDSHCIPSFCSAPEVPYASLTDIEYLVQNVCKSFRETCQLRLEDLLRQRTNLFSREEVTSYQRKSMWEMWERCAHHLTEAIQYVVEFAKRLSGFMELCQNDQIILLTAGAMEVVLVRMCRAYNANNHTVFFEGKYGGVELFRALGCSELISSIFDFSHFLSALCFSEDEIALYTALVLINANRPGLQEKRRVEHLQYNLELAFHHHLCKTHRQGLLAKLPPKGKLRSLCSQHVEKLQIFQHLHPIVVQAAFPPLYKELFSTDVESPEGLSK
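Drosophila Schneider cells stably carrying a metallothionein-driven Gal4 DBD–ROR gamma fusion and a UAS-Photinus luciferase reporter were exposed to compound for 1 hr, then induced with copper sulfate (700 uM final) for 20 hr at ambient temperature before luminescence reading.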
VP16 counter = Gal4-VP16 reporter inhibition counter-screen; Drosophila S2 Gal4-VP16 UAS-luciferase, luminescence, 20 h; Potency, µM (highest dose often 53.6 µM), for inactives: at the top dose activity, negative = inhibition, most hits filed as inhibitors; 3.5% of 310,000 active; AID 2546;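 note: Gal4-VP16 expression switched on by copper sulfate through the metallothionein promoter; potency is the fitted concentration of half-maximal effect; nearly all actives have a fitted effect of over 50% in size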
DT40 TDP1 no CPT = qHTS for Inhibitors of human tyrosyl-DNA phosphodiesterase 1 (TDP1): qHTS in cells in absence of CPT; DT40 Tdp1-/- hTDP1 cells, no CPT, ATP luminescence, 48 h; Potency, µM (top dose mostly 46.2 µM), for inactives: top-dose activity change, negative = growth inhibition, actives largely listed as inhibitors; 15% of 420,000 active; AID 686978, 2013; note: potency is the fitted concentration of half-maximal effect; nearly all actives have a fitted effect of over 55% in size
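Chicken DT40 Tdp1-/- cells stably complemented with human TDP1 were seeded at 400 cells/well with DMSO in place of 20 nM camptothecin. After compound pinning, cells grew at least 48 hr at 37 °C; viability read by CellTiter-Glo luminescence.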
IL1B secr inh = blocks inflammasome-driven IL-1 beta release | THP-1 LPS/ATP IL-1B secretion, AlphaLISA, 16 h; active compounds read low | 4.7% of 360,000 active | activity change, % at 57.5 µM; in the data active = activity change below about -50%; inconclusive = mostly about -30% to -49%
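THP-1 cells pretreated 1 hr with compounds (up to 57.5 uM final), then stimulated with LPS (250 ng/mL final) plus ATP (1.25 mM final); secreted IL-1B measured by AlphaLISA after 16 hr, decreased signal indicating inhibition.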
Active calls of the source: *; ? = inconclusive; . = no result given; [ ] = another dose, or the depositor's remark. Unless noted, calls come from the whole dose curve; as a rule, active = well fitted curve in the direction sought with a large enough effect; inconclusive = small, poorly fitted or top-dose-only effect, or another doubt; inactive = no such curve, though single readings can be large; an effect the other way counts as inactive or inconclusive. Unless noted, % is set by controls: 0 for no effect and ±100 for the full control effect.

SMILES	LDHA block	TDP1 cell CPT	RORg inh	VP16 counter	DT40 TDP1 no CPT	IL1B secr inh
CCOc1ccccc1N(CC)C(=O)c1cc2c(=O)n(CC)c3ccccc3c2s1	3.5	14.6µM*	.	.	16.4µM*	.
CCn1c(/C=C/c2ccccc2C)nc2ccccc2c1=O	-1.2	?	-10.4%	1.3%	?	-9.2
Cc1ccc(C(C)NC(=O)c2cccnc2)c(C)c1 (stereo not given)	-5.3	.	.	.	.	.
Cc1cc2ncc(-c3cccs3)nc2cc1C	-8.5	-25.0%	10µM*	?	?	8.0
COc1cc(-c2c(NC(=O)C(C)C)n(C)c3ccccc3c2=O)cc(OC)c1OC	7.3	.	.	.	.	.
CC(NS(=O)(=O)Cc1ccccc1)c1cccs1 (stereo not given)	-15.3	.	.	.	.	.
CCCc1c(C(=O)OCC)sc(N)c1C#N	-7.7	3.5%	-7.2%	-4.4%[10 µM]	1.5%	0.7
c1ccc(C2CCCN2Cc2nnc(-c3ccco3)o2)cc1 (stereo not given)	2.4	.	.	.	.	.
NCCCCNS(=O)(=O)c1ccc2c(Cl)cccc2c1	.	11.9µM*	-27.5%	2.3%	11.9µM*	.
Cc1ccc(C)c(C(=O)CCC(=O)N2CCN(c3cccc(C(F)(F)F)c3)CC2)c1	2.5	14.6µM*	.	.	11.6µM*	2.0
CCC(C)(C(=O)NC1CCCCC1)N(C(=O)CNC(=O)c1ccccc1)c1ccccc1 (stereo not given)	0.3	.	.	.	.	.
CC(C(=O)NC1CC1)N1CCC(c2cc3ccccc3[nH]2)CC1 (stereo not given)	-0.2	.	.	.	.	.
Cc1ccc(-c2nn(C)c(=O)c3ccccc23)cc1CNC(=O)Cn1nc(-c2ccccc2)c2ccccc2c1=O	.	.	-7.0%	-7.1%	.	.
CC(C)(C)c1cc(C(=O)NCc2ccccc2)ccn1	2.1	13µM*	?	?	?	14.0
CCN(CC)S(=O)(=O)c1ccc(NC(=O)c2ccc(Cl)nc2)cc1	-9.4	?	20.0%	-12.4%	23.1µM*	13.9
O=C(c1ccc(OC(F)F)cc1)n1ccccc1=NC1CCCCC1	-0.2	.	.	.	.	.
CCn1c(=O)c(CCC(=O)NCC2CCCO2)c(C)c2c(C)nn(-c3ccc(C)cc3)c21 (stereo not given)	-7.0	23.1µM*	1.6%	-1.2%	?	33.4
CCCCN(CCCC)CC(O)Cn1cc(/C=C/C(=O)c2ccccc2)c2ccccc21 (stereo not given)	1.2	10.3µM*	.	.	10.3µM*	.
COc1ccccc1CCc1nnc(CCC(=O)N(C)Cc2cccc3cnccc23)o1	-3.5	?	5.7%	6.6%	23.1µM*	-8.3
Cc1ccc(C(=O)NNC(=O)c2cccc(N(C)C)c2)cc1F	3.0	.	.	.	.	.
CCC(C)(C)n1nnnc1C(c1ccc(C)cc1)N1CCN(Cc2ccc3c(c2)OCO3)CC1 (stereo not given)	4.9	0.9%	-9.7%	-2.3%	?	-53.1*
O=C(Nc1nccs1)c1ccc(Cl)c(S(=O)(=O)N2CCCCC2)c1	0.4	10.2%	10µM*	?	-24.1%	-11.7
CCN(CC)S(=O)(=O)c1cc(-c2nn(C)c(=O)c3ccccc23)ccc1C	-1.5	23.1µM*	-6.3%	8.3%	16.4µM*	37.8
O=C(C=CC=Cc1ccccc1)c1ccc([N+](=O)[O-])cc1	-6.9	23.1µM*	.	.	20.6µM*	-25.7
COc1ccc(-c2cc(C(=O)N3CCOCC3)no2)cc1	-7.5	5.4%	10µM*	?	-10.2%	-2.0
SMILES	LDHA block	TDP1 cell CPT	RORg inh	VP16 counter	DT40 TDP1 no CPT	IL1B secr inh
COc1ccc(/C=N/Nc2nc3ccccc3s2)cc1O	-2.0	17.3%	?	?	?	-86.6*
CN(C)C(=O)CCc1ccc2c3c([nH]c2c1)[C@]1(C)[C@@H](C(=O)N2CCOCC2)C[C@H](CC(=O)NCc2cccc(C(F)(F)F)c2)C(=O)N1CC3	2.7	16.4µM*	.	.	?	-12.9
Clc1ccc(C(c2nnnn2C2CCCC2)N2CCN(Cc3ccncc3)CC2)cc1 (stereo not given)	-2.1	?	-3.2%	1.7%	?	-19.4
O=C(c1nc2ccc(Cl)cn2c1CNCC[C@@H]1C[C@@H]2C=C[C@H]1C2)N1CCCCCCC1	3.2	?	15.2%	5.5%	?	-72.1*
O=C(NCC(c1ccco1)S(=O)(=O)c1ccccc1)c1ccc2c(c1)OCO2 (stereo not given)	4.9	.	.	.	.	.
Cc1cc(C)c[n+](CC(=O)c2ccc(NC(=O)c3ccccc3)cc2)c1	4.8	?	11.1%	-4.1%	?	0.0
Cc1ccc(CNC(C)C23CC4CC(CC(C4)C2)C3)o1 (stereo not given)	-3.2	.	.	.	.	.
O=C(CCc1ncc(-c2ccc(F)cc2F)o1)N1CCc2ccccc21	11.5	.	.	.	.	.
CCNC(=S)N1CCN(C(c2ccccc2)c2ccccc2)CC1	-2.4	?	44.6%	-3.5%	?	-16.4
N#Cc1ccccc1NC(=O)C1(c2ccccc2)CCCC1	4.2	.	.	.	.	.
CCc1nc2ccccc2c(C(=O)OCc2nc3ccccc3c(=O)[nH]2)c1C	-5.8	3.26µM*	.	.	4.61µM*	-56.0*
COc1cccc(C2C3=C(N=c4s/c(=C\c5ccccc5O)c(=O)n42)c2ccccc2CC3)c1OC (stereo not given)	.	.	5.1%	-13.6%	.	.
Cc1sc2nc(CN3CCOCC3)nc(N(C)CC(=O)Nc3cccc4ccccc34)c2c1C	17.3	.	.	.	.	.
Clc1cccc(/C=N/Nc2nnc(Cl)c3ccccc23)c1	-6.1	?	3.16µM*	?	-23.6%	?
Cc1ccc(/C=N/NC(=O)c2ccccc2OCc2ccc(F)cc2)o1	-0.7	5.8µM*	2.3%	2.6%	2.91µM*	0.0
COc1cccc(C(=O)NC(=S)Nc2ccccc2N2CCOCC2)c1	-7.6	?	3.98µM*	6.31µM*	?	-7.2
NCCNS(=O)(=O)c1ccc(Cl)c2ccncc12	.	.	3.8%	3.4%	.	.
CN(Cc1nc(-c2ccc(Cl)cc2)no1)S(=O)(=O)c1ccccc1	0.9	?	.	.	?	.
CCOC(=O)c1cnc2c(C)cccc2c1Nc1ccccc1OCC	-34.7*	.	.	.	.	.

Screens from PubChem BioAssay.
